Test results as given in PubChem BioAssay AID720518 (National Center for Advancing Translational Sciences (NCATS), 2013).
Results filed as inconclusive are left out. A call without a number means that no potency is given here. Active and inactive are the calls of the source. The call rests on the fitted dose curve.

Experiment: qHTS for Inhibitors of Cell Surface uPA Generation: Wild-type Protective Antigen (WT-PrAg) Counterscreen for Cherry-picked Compounds
Conditions: cells, WT protective antigen toxicity counterscreen; series mostly up to 115 µM
Potency means the concentration at half of the fitted maximal effect.

| Structure (SMILES) | Potency |
| --- | --- |
| COc1ccc(C(C)=O)cc1CSC(=N)N | inactive |
| C[C@@H](NC(=O)c1nc[nH]c1C(=O)NCc1ccc(CNC(=O)OC(C)(C)C)cc1)c1ccccc1 | inactive |
| CC1CCCN(C(=O)c2ccc(-c3ccccc3Cl)o2)C1 (stereo unspecified) | inactive |
| Cc1ccc(C(=O)NC(=S)Nc2ccc3[nH]c(=O)[nH]c3c2)c(C)c1 | inactive |
| COc1ccc2c(c1)c1nnc(SCC(=O)Nc3ccccc3F)nc1n2C | inactive |
| Cc1c(NC(=O)C(C)OC(=O)CCC2CCCC2)c(=O)n(-c2ccccc2)n1C (stereo unspecified) | inactive |
| COC(=O)CSc1nc(N2CCOCC2)c2c(c1C#N)CCCC2 | inactive |
| Cc1cc(C)n(CCCNC(=O)c2ccc(C)o2)n1 | inactive |
| Cc1ccc2cccc(OCCCOc3ccccc3CO)c2n1 | inactive |
| CC1C2=C(CC(C)(C)CC2=O)NC2=C1C(=O)CC(C)(C)C2 | inactive |
| O=C(NCC1CCCO1)c1ccc(NC(=O)c2ccc([N+](=O)[O-])cc2)cc1 (stereo unspecified) | inactive |
| COc1ccc(CN2CCNC(=O)C2CC(=O)NCC2CCOCC2)cc1C (stereo unspecified) | inactive |
| COc1cccc(C2CC(c3ccc(C)cc3)n3ncnc3N2)c1 (stereo unspecified) | inactive |
| Cc1ccc(S(=O)(=O)NC(=O)Nc2nccs2)cc1 | inactive |
| OC(COc1ccc(Br)cc1)CN1CCN(c2ccccc2)CC1 (stereo unspecified) | inactive |
| CNS(=O)(=O)c1cc(-c2nnc(Nc3ccc(CC(N)=O)cc3)c3ccccc23)ccc1C | inactive |
| Cc1oc(-c2ccccc2F)nc1CS(=O)(=O)CC(=O)NC1CCCC(C)C1C (stereo unspecified) | inactive |
| Cc1cc(C)n2nc(CNS(=O)(=O)c3ccc(F)c(C)c3)nc2n1 | inactive |
| O=C(C[C@H]1C[C@H](C(=O)N2CCOCC2)[C@@]2(CCC3CCCC3)c3[nH]c4cc(-c5ccco5)ccc4c3CCN2C1=O)NCc1cccc(C(F)(F)F)c1 | inactive |
| COc1ccc(S(=O)(=O)c2c(O)c3ccc(C(=O)Nc4ccccc4)cc3[nH]c2=O)cc1 | inactive |
| COc1cc(SC)ccc1C(=O)OCc1nc2ccsc2c(=O)[nH]1 | inactive |
| COCCNC(=S)N(CCc1c(C)[nH]c2ccccc12)Cc1ccco1 | inactive |
| O=C(NNC(=O)c1ncc(Cl)c(Cl)c1Cl)c1ccc(F)cc1 | inactive |
| C=CC1=C(C(=O)O)N2C(=O)[C@@H](NC(=O)/C(=N\O)c3csc(N)n3)[C@H]2SC1 (stereo in doubt) | inactive |
| C/C(=N\NC(=S)NC(C)C)c1ccc(Cl)s1 | inactive |
| OCCN(Cc1ccccc1)CC(O)COc1ccc2c(c1)OCO2 (stereo unspecified) | inactive |

| Structure (SMILES) | Potency |
| --- | --- |
| CCC(C)Nc1cc(C)nc2ncnn12 (stereo unspecified) | inactive |
| S=C(Nc1ccccc1Oc1ccccc1)NC1CCCC1 | inactive |
| COc1cc(OC)cc(C(=O)NC(C(=O)Nc2ccc3c(c2)CCC3)C(C)C)c1 (stereo unspecified) | inactive |
| CCC(C)NC(=O)c1ccc2nc(-c3ccc(OC)c(OC)c3)c(-c3ccc(OC)c(OC)c3)nc2c1 (stereo unspecified) | inactive |
| CC1(C)CC2(CC(c3ccccc3)Oc3cc(O)ccc32)NC(=S)N1 (stereo unspecified) | inactive |
| CCc1nnc(NC(=O)CSc2nnnn2-c2cccc(C(C)=O)c2)s1 | inactive |
| Cc1ccc(S(=O)(=O)N2CCOCC2)cc1NC(=O)CSc1nc(N)cc(N)n1 | inactive |
| Cc1ccc2nc(Nc3ccc(Cl)cc3)c3nncn3c2c1 | inactive |
| N#C/C(N=Nc1ccccc1O)=N\Nc1ccccc1O | inactive |
| COCCN(C(=O)c1ccc(OC2CCN(S(=O)(=O)N(C)C)CC2)cc1)C(C)C | inactive |
| Cc1ccc(N=C2SCCCN2C(=O)c2cccc(N3C(=O)CCC3=O)c2)cc1Cl | inactive |
| COc1ccc(NC(=O)CC(C)CC(=O)NCc2ccccc2)c(OC)c1 (stereo unspecified) | inactive |
| COc1ccc(C2NC(=O)CCC2[N+](=O)[O-])c(OC)c1OC (stereo unspecified) | inactive |
| O=C(NC(=S)Nc1c(F)cc(F)cc1Br)c1ccc2c(c1)OCCO2 | inactive |
| CC(=O)N1CCN(C(=O)CSc2cc(C)c(Br)cc2C)CC1 | inactive |
| CCOC(=O)CN1C(=O)N[C@@H](c2ccco2)C(C(=O)OC)=C1C | inactive |
| CC(=O)Oc1ccccc1C(=O)Nc1ccccc1C(=O)N1CCCC1 | inactive |
| C[N+]1(CC(O)c2ccccc2)CCCCCC1 (stereo unspecified) | inactive |
| CSCC[C@H](NC(=O)[C@H](Cc1ccccc1)n1c(=O)[nH]c2ccccc2c1=O)C(=O)N1CCC[C@@H]1C(=O)O | inactive |
| C=CC[n+]1c(/C=C/c2ccc(OC(C)=O)c(OC)c2)ccc2ccccc21 | inactive |
| CCn1c(SC(C)C(=O)NC2CCCC2)nc2cc(S(N)(=O)=O)ccc21 (stereo unspecified) | inactive |
| C[C@@H](C(=O)Nc1ccc2ccccc2c1)[C@@H]1C[C@@]1(C)[C@@H](NC(=O)c1cccnc1)c1ccccc1 | inactive |
| CCCN1CCN(CC(=O)Nc2nncs2)CC1 | inactive |
| COc1cc(C(C)=O)ccc1OCc1cn(CC(=O)c2ccc(O)cc2)nn1 | inactive |
| COC(=O)[C@]1(Cc2ccccc2)N[C@H](CN(C)C(=O)c2ccccc2)[C@@H]2C(=O)N(Cc3ccccc3)C(=O)[C@@H]21 | inactive |
| COc1ccc(-c2cc3nc(-c4ccccc4)cc(N4CCCC(O)C4)n3n2)cc1 (stereo unspecified) | inactive |

| Structure (SMILES) | Potency |
| --- | --- |
| COc1ccc(C)cc1NC(=O)NNC(=O)C1CCC(C(C)(C)C)CC1 (stereo unspecified) | inactive |
| O=C1C=CC(O)(c2cc(=O)c3c(O)cc(O)cc3o2)C=C1 | 16.5 µM (active) |
| Cc1nc(NC2CCCCC2)c2nnn(Cc3ccccc3Cl)c2n1 | inactive |
| CCn1c(CNc2ccc(F)cc2)nnc1SCC(=O)Nc1ccccc1OC | inactive |
| CC(C)(C)C(=O)NCCc1nc2ccccc2n1CC(=O)c1ccc(Cl)cc1 | inactive |
| Cc1[nH]c(=O)[nH]c(=O)c1S(=O)(=O)N1CCCc2ccccc21 | inactive |
| CC1Cc2nc(SCC(=O)Nc3ccc4c(c3)OCO4)n(-c3ccc(F)cc3)c(=O)c2S1 (stereo unspecified) | inactive |
| COc1cccc(-n2c(SCC(=O)Nc3cc(C)on3)nc3c([nH]c4ccccc43)c2=O)c1 | inactive |
| O=C(Nc1ccnn1C1CCN(CCCC2CCCC2)CC1)c1ccccc1 | inactive |
| CCOc1ccc(OCC)c(NC(=O)c2ccc(CNc3c(N4CCCC4)c(=O)c3=O)cc2)c1 | inactive |
| CC1CCCN(C(=O)c2ccc(CNc3c(N4CCCCC4)c(=O)c3=O)cc2)C1 (stereo unspecified) | inactive |
| COc1cc(C(=O)Nc2nnc(C)s2)cc(OC)c1OC | inactive |
| Fc1ccc(CNc2ccccn2)cc1 | inactive |
| O=C(NCCS(=O)(=O)N1CCC2(CC1)OCCO2)c1ccc(F)cc1 | inactive |
| CC1(CC(=O)N/N=C/c2cc(Br)c(O)cc2O)OCCO1 | inactive |
| O=C(O)c1ccccc1/C=N/NC(=S)NC1CCCCC1 | inactive |
| CC1CCCC(NC(=O)CNC(=S)N(Cc2ccccc2)Cc2cccs2)C1C (stereo unspecified) | inactive |
| O=c1[nH]c2ccccc2cc1CN(CC1CCCO1)S(=O)(=O)c1ccccc1 (stereo unspecified) | inactive |
| CC1(C)S[C@@H]2[C@H](NC(=O)C(C(=O)O)c3ccccc3)C(=O)N2[C@H]1C(=O)O (stereo partly specified) | inactive |
| COc1ccc(C(CNC(=O)C(C)Oc2ccc(Br)cc2)N2CCCC2)cc1 (stereo unspecified) | inactive |
| Cc1cc(NC(=O)COc2cccc([N+](=O)[O-])c2)no1 | inactive |
| O=[N+]([O-])c1cccc2c(N3CCOCC3)ccnc12 | inactive |
| O=C(NCCc1ccccc1)C1CCC(=O)N(Cc2cccc(C(F)(F)F)c2)C1 (stereo unspecified) | inactive |
| COc1ccc2nc3c(cc2c1)c(NC(=O)C1CCCO1)nn3CC(C)C (stereo unspecified) | inactive |
| CC(/C=C1\SC(=S)N(CCCC(=O)Nc2ccc(C(=O)O)cc2)C1=O)=C\c1ccccc1 | inactive |
| CN(C(=O)c1ccccc1C(=O)OCC(=O)NCc1ccccc1)C1CCCCC1 | inactive |

| Structure (SMILES) | Potency |
| --- | --- |
| CC(C)N1CCc2c(sc(NC(=O)Cc3ccccc3)c2C(N)=O)C1 | inactive |
| Cc1ccc(OCc2cc(C(=O)N(C)Cc3cc(C4CC4)n[nH]3)no2)cc1C | inactive |
| Cc1cccc(C(=O)NCC(=O)OCC(=O)NC2CCCCCCC2)c1 | inactive |
| Cc1c(C(=O)N(Cc2ccccc2Cl)C2CCS(=O)(=O)C2)oc2ccccc12 (stereo unspecified) | inactive |
| Cn1c(=O)c(=O)n(C)c2cc(S(=O)(=O)CCC(=O)Nc3ccc(F)cc3)ccc21 | inactive |
| Cc1ccccc1NC1c2ccccc2C(=O)N1Cc1ccco1 (stereo unspecified) | inactive |
| COc1ccc(C(=O)NC(C)c2cnn(-c3ccccn3)c2C)o1 (stereo unspecified) | inactive |
| Cc1ccc(S(=O)(=O)Nc2nc(C)cc(N/N=C/c3ccc(O)cc3)n2)cc1 | inactive |
| COc1ccc2nc(SC(C)C(=O)NC3(C#N)CCCCC3)[nH]c2c1 (stereo unspecified) | inactive |
| CCC(=O)N1CCC(NC(=O)Nc2ccc(OC(F)(F)F)cc2)CC1 | inactive |
| COC(=O)[C@@]1(Cc2ccc(F)cc2)[C@H]2c3cc(C(=O)N(C)C)n(Cc4c(CO)[nH]cc(C)c4=O)c3C[C@H]2CN1C(=O)c1ccccc1 | inactive |
| COc1ccc(-c2cc(-c3ccccc3)nc3ncnn23)cc1 | inactive |
| C=CCn1c(SCc2ccc(C(=O)NCCO)cc2)nc2ccccc2c1=O | inactive |
| Cc1cc(C)n(-c2cc(C(=O)O)cc(C(=O)O)c2)n1 | inactive |
| O=C(NCc1ccccn1)C1CCN(C(=O)c2cc3sccc3n2Cc2ccc(F)cc2)CC1 | inactive |
| COCCN1C(=O)C(=O)/C(=C(/O)c2ccc(S(=O)(=O)N3CCOCC3)cc2)C1c1cccc([N+](=O)[O-])c1 (stereo unspecified) | inactive |
| COc1ccc(C(=O)NCCOC(C)C)cc1OC1CCN(C(C)=O)CC1 | inactive |
| COc1ccccc1CN1CC(C(=O)NCc2cccc(C)n2)CCC1=O (stereo unspecified) | inactive |
| CC1=CC(C)(C)N2C(=O)C3(NCCc4c3[nH]c3ccccc43)c3cc(C)cc1c32 (stereo unspecified) | 2.33 µM (active) |
| Cc1cc(C)n2c(SCC#N)nnc2n1 | inactive |
| COc1ccc(CCNC(=O)Cn2c(=O)n(-c3cc(F)ccc3F)c(=O)c3sccc32)cc1OC | inactive |
| O=C(COc1cccc2ccccc12)NNC(=O)c1cnccn1 | inactive |
| CCOC(=O)N1CCc2c(sc3nc4n(c(=O)c23)N=C(C)CS4)C1 | inactive |
